Inconclusive results are not listed. Active and inactive are the calls of the source. Calls follow the shape of the dose curve; as a rule, active = well fitted cell-killing curve with a large enough effect; inconclusive = small, poorly fitted or top-dose-only effect, or effect the other way; inactive = flat fitted curve, though single readings scatter.
Key:
Assay in all cases: Primary qHTS to identify gynecologic anti-cancer compounds using libraries of approved drugs and bioactive compounds (AID 1345084); also: nearly all actives have a fitted effect of over 55% in size
[1] = tested on: Es-2; settings: Gynecologic cancer cell panel viability, ATPlite luminescence, 48 h; series mostly up to 57.5 µM
How it was run: (§1)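 ATP-based viability (ATPlite), 1,000 cells/well, 16 h pre-incubation, 48 h compound at 37 C, 5% CO2, 15 min RT before read.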

[2] = tested on: HeLa; settings: Gynecologic cancer cell panel viability, ATPlite luminescence, 48 h; series mostly up to 57.5 µM
How it was run: as §1

[3] = tested on: Hek293T; settings: Gynecologic cancer cell panel viability, ATPlite luminescence, 48 h, control line for the selectivity index; series mostly up to 57.5 µM
How it was run: as §1

[4] = tested on: JEG-3; settings: Gynecologic cancer cell panel viability, ATPlite luminescence, 48 h; series mostly up to 57.5 µM
How it was run: as §1

[5] = tested on: OV90; settings: Gynecologic cancer cell panel viability, ATPlite luminescence, 48 h; series mostly up to 57.5 µM
How it was run: as §1

[6] = tested on: PA-1; settings: Gynecologic cancer cell panel viability, ATPlite luminescence, 48 h; series mostly up to 57.5 µM
How it was run: as §1

[7] = tested on: SKOV3; settings: Gynecologic cancer cell panel viability, ATPlite luminescence, 48 h; series mostly up to 57.5 µM
How it was run: as §1

[8] = tested on: Tov-21-G; settings: Gynecologic cancer cell panel viability, ATPlite luminescence, 48 h; series mostly up to 57.5 µM
How it was run: as §1

[9] = tested on: Tov112D; settings: Gynecologic cancer cell panel viability, ATPlite luminescence, 48 h; series mostly up to 57.5 µM
How it was run: as §1
% is scaled to controls: 0 for no effect and ±100 for the full control effect.

C=C1CC23CC1(O)CCC2C1=CC2OC(=O)C(C)(C2O)C1C3C(=O)O (stereo not given)
inactive: Potency [1] | Potency [2] | Potency [3] | Potency [4] | Potency [5] | Potency [6] | Potency [7] | Potency [8] | Potency [9]

COc1ccc([C@H]2Cc3cccc(O)c3C(=O)O2)cc1
inactive: Potency [1] | Potency [2] | Potency [3] | Potency [4] | Potency [5] | Potency [6] | Potency [7] | Potency [8] | Potency [9]

C=C(C(=O)OC)C1CCC2(C)C(O[C@@H]3O[C@H](CO)[C@@H](O)[C@H](O)[C@H]3O)CC(=O)C(C)C2C1O (stereo not given in full)
inactive: Potency [1] | Potency [2] | Potency [3] | Potency [4] | Potency [5] | Potency [6] | Potency [7] | Potency [8] | Potency [9]

O=C(O)c1n[nH]c2c1C[C@H]1C[C@@H]21
inactive: Potency [1] | Potency [2] | Potency [3] | Potency [4] | Potency [5] | Potency [6] | Potency [7] | Potency [8] | Potency [9]

CNC(=O)[C@H]1O[C@@H](n2cnc3c(NCc4ccc(N)c(I)c4)ncnc32)[C@H](O)[C@@H]1O
inactive: activity change, negative = cytotoxicity [1] 0.484% [at 11.6 µM] | activity change, negative = cytotoxicity [2] 5.87% [at 11.6 µM] | activity change, negative = cytotoxicity [3] 0.59% [at 11.6 µM] | activity change, negative = cytotoxicity [4] 20.5% [at 11.6 µM] | activity change, negative = cytotoxicity [5] -0.89% [at 11.6 µM] | activity change, negative = cytotoxicity [6] 0.696% [at 11.6 µM] | activity change, negative = cytotoxicity [7] -8.5% [at 11.6 µM] | activity change, negative = cytotoxicity [8] 15.7% [at 11.6 µM] | activity change, negative = cytotoxicity [9] 25.2% [at 11.6 µM]

CC(C)N(C[C@H]1O[C@@H](n2cnc3c(N)ncnc32)[C@H](O)[C@@H]1O)C1CC(CCc2nc3ccc(C(C)(C)C)cc3[nH]2)C1 (stereo not given in full)
inactive: Potency [1] | Potency [2] | Potency [3] | Potency [4] | Potency [5] | Potency [6] | Potency [7] | Potency [8] | Potency [9]

N[C@@H](CC(=O)N1CCn2c(nnc2C(F)(F)F)C1)Cc1[nH]nc2c(F)c(F)ccc12
inactive: Potency [1] | Potency [2] | Potency [3] | Potency [4] | Potency [5] | Potency [6] | Potency [7] | Potency [8] | Potency [9]

C=C[C@H]1[C@H](O[C@@H]2O[C@H](CO)[C@@H](O)[C@H](O)[C@H]2O)OC=C(C(=O)OC)[C@H]1C[C@@H]1N[C@H](C(=O)O)Cc2c1[nH]c1ccccc21
inactive: Potency [1] | Potency [2] | Potency [3] | Potency [4] | Potency [5] | Potency [6] | Potency [7] | Potency [8] | Potency [9]

CC1=C(CC(=O)O)c2cc(F)ccc2C1=Cc1ccc(S(C)(=O)=O)cc1
inactive: Potency [1] | Potency [2] | Potency [3] | Potency [4] | Potency [5] | Potency [6] | Potency [7] | Potency [8] | Potency [9]

CC12CCC3C(C)(C)C(O)CCC3(C)C1Cc1c(oc(C(=O)O)cc1=O)O2 (stereo not given)
inactive: Potency [1] | Potency [2] | Potency [3] | Potency [4] | Potency [5] | Potency [6] | Potency [7] | Potency [8] | Potency [9]

O=C(OCc1cccc(O)c1O[C@@H]1O[C@H](CO)[C@@H](O)[C@H](O)[C@H]1O)C1(O)C(=O)C2C=CC1C1C=CC(=O)C(O)(C(=O)OCc3cccc(O)c3O[C@@H]3O[C@H](CO)[C@@H](O)[C@H](O)[C@H]3O)C21 (stereo not given in full)
inactive: activity change, negative = cytotoxicity [1] 2.61% [at 11.6 µM] | activity change, negative = cytotoxicity [2] -8.79% [at 11.6 µM] | activity change, negative = cytotoxicity [3] 8.15% [at 11.6 µM] | activity change, negative = cytotoxicity [4] 0.323% [at 11.6 µM] | activity change, negative = cytotoxicity [5] -13.1% [at 11.6 µM] | activity change, negative = cytotoxicity [6] -3.46% [at 11.6 µM] | activity change, negative = cytotoxicity [7] 4.95% [at 11.6 µM] | activity change, negative = cytotoxicity [8] 1.57% [at 11.6 µM] | activity change, negative = cytotoxicity [9] 2.56% [at 11.6 µM]

CC(C)C1=CC2=CCC3[C@](C)(CCC[C@@]3(C)C(=O)O)C2CC1O (stereo not given in full)
inactive: Potency [1] | Potency [2] | Potency [3] | Potency [4] | Potency [5] | Potency [6] | Potency [7] | Potency [8] | Potency [9]

CC(C)CC(=O)OC[C@H]1O[C@@](COC(=O)CC(C)C)(O[C@H]2O[C@H](CO)[C@@H](O)[C@H](O)[C@H]2O)[C@@H](OC(=O)CC(C)C)[C@@H]1OC(=O)CC(C)C
inactive: Potency [1] | Potency [2] | Potency [3] | Potency [4] | Potency [5] | Potency [6] | Potency [7] | Potency [8] | Potency [9]

C[C@@H]1O[C@@H](O[C@H]2[C@H](O[C@H]3[C@H](O[C@H]4CC[C@@]5(CO)C(CC[C@]6(C)C5CC=C5C7CC(C)(C)C[C@@H](O)[C@]7(C)CC[C@]56C)C4(C)C)O[C@H](C(=O)O)[C@@H](O)[C@@H]3O)OC[C@@H](O)[C@@H]2O)[C@H](O)[C@H](O)[C@H]1O (stereo not given in full)
inactive: activity change, negative = cytotoxicity [1] -4.17% [at 11.6 µM] | activity change, negative = cytotoxicity [2] -12.2% [at 11.6 µM] | activity change, negative = cytotoxicity [3] -3.07% [at 11.6 µM] | activity change, negative = cytotoxicity [4] -1.11% [at 11.6 µM] | activity change, negative = cytotoxicity [5] -1.83% [at 11.6 µM] | activity change, negative = cytotoxicity [6] 6.18% [at 11.6 µM] | activity change, negative = cytotoxicity [7] 0.621% [at 11.6 µM] | activity change, negative = cytotoxicity [8] 0.307% [at 11.6 µM] | activity change, negative = cytotoxicity [9] -0.127% [at 11.6 µM]

CC(=O)OC[C@@]12[C@@H](OC(C)=O)C[C@@H](C)[C@](C)([C@@H]3C[C@H]4C=CO[C@H]4O3)[C@H]1CCC[C@]21CO1
inactive: Potency [1] | Potency [2] | Potency [3] | Potency [4] | Potency [5] | Potency [6] | Potency [7] | Potency [8] | Potency [9]
